In general, inhibition refers to the change of the read-out against control, counted positive when it falls.

The values below come from ChEMBL document CHEMBL1961873, “Compounds: GSK PKIS; Assays: Nanosyn kinase panel” (2012).

Experiment [1] concerns the target Mast/stem cell growth factor receptor Kit (Homo sapiens) (UniProt P10721). The settings on record: at 1 µM.
The test system of experiment [2] is Mast/stem cell growth factor receptor Kit (Homo sapiens), P10721 [D816V]. The settings on record: at 0.1 µM.
Mast/stem cell growth factor receptor Kit (Homo sapiens), P10721 [D816V], sequence (P10721 whole entry D816V): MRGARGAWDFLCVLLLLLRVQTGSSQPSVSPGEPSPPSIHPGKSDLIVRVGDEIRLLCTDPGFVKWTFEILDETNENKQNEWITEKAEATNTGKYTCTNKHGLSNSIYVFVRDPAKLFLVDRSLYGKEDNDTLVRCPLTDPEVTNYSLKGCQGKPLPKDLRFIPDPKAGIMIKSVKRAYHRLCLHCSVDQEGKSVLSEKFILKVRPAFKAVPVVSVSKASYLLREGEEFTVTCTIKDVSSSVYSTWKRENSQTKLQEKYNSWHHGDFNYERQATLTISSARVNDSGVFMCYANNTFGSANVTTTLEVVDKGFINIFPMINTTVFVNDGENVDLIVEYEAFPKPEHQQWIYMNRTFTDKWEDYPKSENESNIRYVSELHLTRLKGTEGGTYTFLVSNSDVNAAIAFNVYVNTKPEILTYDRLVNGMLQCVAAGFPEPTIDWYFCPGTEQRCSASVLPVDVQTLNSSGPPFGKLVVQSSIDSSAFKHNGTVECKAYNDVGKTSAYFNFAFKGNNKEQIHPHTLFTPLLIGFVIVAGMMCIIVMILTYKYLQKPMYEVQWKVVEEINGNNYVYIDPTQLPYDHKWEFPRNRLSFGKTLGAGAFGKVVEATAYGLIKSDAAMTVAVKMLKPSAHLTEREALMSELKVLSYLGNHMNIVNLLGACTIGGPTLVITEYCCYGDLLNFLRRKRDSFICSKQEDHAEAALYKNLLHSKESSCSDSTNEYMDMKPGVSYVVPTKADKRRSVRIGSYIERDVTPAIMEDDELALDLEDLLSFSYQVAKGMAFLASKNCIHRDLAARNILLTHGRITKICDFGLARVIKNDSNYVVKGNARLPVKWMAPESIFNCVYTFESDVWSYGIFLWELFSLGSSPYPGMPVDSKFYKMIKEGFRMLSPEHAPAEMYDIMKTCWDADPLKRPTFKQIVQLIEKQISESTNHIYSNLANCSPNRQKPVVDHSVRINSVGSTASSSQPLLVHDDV
Experiment [3] has the same test system. Particulars: at 1 µM.
Experiment [4] relates to Mast/stem cell growth factor receptor Kit (Homo sapiens), P10721 [T670I]. Particulars: at 0.1 µM.
Mast/stem cell growth factor receptor Kit (Homo sapiens), P10721 [T670I], sequence (P10721 whole entry T670I): as the sequence (P10721 whole entry D816V) above, with T670I, V816D counted along it
Experiment [5] shares this test system. The settings on record: at 1 µM.
For experiment [6], the system named is Mast/stem cell growth factor receptor Kit (Homo sapiens), P10721 [V560G]. The settings on record: at 0.1 µM.
Mast/stem cell growth factor receptor Kit (Homo sapiens), P10721 [V560G], sequence (P10721 whole entry V560G): as the sequence (P10721 whole entry D816V) above, with V560G, V816D counted along it
For experiment [7] the test system is unchanged. The settings on record: at 1 µM.
Experiment [8] addresses Tyrosine-protein kinase Lck (Homo sapiens) (UniProt P06239). The settings on record: at 0.1 µM.
Experiment [9] has the same target. The settings on record: at 1 µM.
Experiment [10] deals with Leukocyte tyrosine kinase receptor (Homo sapiens) (UniProt P29376). Particulars: at 0.1 µM.
Leukocyte tyrosine kinase receptor (Homo sapiens), sequence (P29376 whole entry): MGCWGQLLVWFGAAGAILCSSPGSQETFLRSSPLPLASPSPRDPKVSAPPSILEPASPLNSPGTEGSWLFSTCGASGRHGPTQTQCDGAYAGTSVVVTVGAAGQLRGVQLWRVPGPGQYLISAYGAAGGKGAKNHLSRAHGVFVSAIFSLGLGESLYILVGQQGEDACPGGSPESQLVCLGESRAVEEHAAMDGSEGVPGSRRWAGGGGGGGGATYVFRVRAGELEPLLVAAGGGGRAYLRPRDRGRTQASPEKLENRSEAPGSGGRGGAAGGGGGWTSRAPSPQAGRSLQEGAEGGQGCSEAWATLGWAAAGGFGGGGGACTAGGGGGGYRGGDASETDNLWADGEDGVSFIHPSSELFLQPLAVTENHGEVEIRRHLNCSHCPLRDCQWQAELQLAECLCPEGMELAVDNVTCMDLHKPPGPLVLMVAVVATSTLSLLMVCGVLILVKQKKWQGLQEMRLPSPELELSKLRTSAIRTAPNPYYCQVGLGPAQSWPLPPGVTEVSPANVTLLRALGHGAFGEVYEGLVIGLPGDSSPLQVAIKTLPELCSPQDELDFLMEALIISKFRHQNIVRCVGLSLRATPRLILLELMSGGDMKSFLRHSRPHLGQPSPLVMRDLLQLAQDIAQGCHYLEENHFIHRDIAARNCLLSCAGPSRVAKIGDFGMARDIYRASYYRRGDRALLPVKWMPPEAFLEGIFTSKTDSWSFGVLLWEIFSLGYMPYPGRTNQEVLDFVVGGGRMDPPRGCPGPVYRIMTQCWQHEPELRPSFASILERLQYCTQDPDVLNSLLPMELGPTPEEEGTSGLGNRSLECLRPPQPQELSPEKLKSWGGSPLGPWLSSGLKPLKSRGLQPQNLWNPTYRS
For experiment [11] the target is unchanged. The settings on record: at 1 µM.
In experiment [12] the target is Tyrosine-protein kinase Lyn (Homo sapiens) (UniProt P07948). The settings on record: at 0.1 µM.
Tyrosine-protein kinase Lyn (Homo sapiens), sequence (P07948 2-512 limits assumed): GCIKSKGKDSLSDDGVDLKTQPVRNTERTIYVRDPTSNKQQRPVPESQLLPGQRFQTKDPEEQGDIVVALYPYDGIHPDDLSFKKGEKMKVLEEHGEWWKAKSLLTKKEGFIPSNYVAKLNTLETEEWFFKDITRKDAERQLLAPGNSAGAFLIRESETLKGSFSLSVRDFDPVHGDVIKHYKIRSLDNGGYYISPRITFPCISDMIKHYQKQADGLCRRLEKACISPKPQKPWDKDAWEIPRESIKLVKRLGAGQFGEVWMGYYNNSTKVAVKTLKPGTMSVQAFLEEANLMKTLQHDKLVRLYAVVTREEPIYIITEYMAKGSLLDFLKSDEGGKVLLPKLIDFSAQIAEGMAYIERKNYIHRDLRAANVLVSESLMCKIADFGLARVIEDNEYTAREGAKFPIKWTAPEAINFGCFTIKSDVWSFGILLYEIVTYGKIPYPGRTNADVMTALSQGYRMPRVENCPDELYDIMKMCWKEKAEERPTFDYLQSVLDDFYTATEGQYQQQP
Experiment [13] has the same target. Particulars: at 1 µM.
Experiment [14] has the same target. Particulars: at 0.1 µM. This is another data set of the same source.
Experiment [15] has the same target. Particulars: at 1 µM. The source holds these as a separate data set.
The target in experiment [16] is T1, Tyrosine-protein kinase Mer (Homo sapiens) (UniProt Q12866).
T1 sequence (whole entry): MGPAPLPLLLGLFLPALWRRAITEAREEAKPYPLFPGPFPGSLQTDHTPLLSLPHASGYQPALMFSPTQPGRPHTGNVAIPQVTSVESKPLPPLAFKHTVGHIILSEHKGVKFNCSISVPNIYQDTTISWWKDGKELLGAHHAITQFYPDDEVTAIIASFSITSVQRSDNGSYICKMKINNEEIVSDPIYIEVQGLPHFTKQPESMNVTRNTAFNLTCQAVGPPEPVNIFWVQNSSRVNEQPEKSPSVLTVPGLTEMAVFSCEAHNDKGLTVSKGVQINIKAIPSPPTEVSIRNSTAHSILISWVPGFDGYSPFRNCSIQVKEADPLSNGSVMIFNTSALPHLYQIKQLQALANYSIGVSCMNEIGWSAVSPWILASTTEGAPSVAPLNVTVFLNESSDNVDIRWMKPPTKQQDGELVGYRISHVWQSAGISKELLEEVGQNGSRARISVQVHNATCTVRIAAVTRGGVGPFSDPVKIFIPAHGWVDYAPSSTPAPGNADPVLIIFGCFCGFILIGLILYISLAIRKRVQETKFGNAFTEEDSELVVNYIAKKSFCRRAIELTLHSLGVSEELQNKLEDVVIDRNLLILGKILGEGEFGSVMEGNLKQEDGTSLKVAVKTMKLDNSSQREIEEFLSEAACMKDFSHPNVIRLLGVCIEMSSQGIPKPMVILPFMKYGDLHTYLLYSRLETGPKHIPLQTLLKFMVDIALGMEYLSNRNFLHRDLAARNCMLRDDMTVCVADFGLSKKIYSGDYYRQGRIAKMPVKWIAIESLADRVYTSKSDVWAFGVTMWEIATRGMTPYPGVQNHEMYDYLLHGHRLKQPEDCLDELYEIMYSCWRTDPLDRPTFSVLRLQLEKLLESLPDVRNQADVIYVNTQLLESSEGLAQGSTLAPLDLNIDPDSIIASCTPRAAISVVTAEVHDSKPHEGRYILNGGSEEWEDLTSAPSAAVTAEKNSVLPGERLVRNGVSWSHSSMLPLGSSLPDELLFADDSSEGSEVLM
Particulars: at 0.1 µM.

Experiment [17] has as its target T1, Tyrosine-protein kinase Mer (Homo sapiens). Particulars: at 1 µM.
Experiment [18] concerns the target Hepatocyte growth factor receptor (Homo sapiens) (UniProt P08581). The settings on record: at 0.1 µM.
The target is the same in experiment [19]. Particulars: at 1 µM.
Experiment [20] addresses T2, Muscle, skeletal receptor tyrosine-protein kinase (Homo sapiens) (UniProt O15146).
T2 sequence (whole entry): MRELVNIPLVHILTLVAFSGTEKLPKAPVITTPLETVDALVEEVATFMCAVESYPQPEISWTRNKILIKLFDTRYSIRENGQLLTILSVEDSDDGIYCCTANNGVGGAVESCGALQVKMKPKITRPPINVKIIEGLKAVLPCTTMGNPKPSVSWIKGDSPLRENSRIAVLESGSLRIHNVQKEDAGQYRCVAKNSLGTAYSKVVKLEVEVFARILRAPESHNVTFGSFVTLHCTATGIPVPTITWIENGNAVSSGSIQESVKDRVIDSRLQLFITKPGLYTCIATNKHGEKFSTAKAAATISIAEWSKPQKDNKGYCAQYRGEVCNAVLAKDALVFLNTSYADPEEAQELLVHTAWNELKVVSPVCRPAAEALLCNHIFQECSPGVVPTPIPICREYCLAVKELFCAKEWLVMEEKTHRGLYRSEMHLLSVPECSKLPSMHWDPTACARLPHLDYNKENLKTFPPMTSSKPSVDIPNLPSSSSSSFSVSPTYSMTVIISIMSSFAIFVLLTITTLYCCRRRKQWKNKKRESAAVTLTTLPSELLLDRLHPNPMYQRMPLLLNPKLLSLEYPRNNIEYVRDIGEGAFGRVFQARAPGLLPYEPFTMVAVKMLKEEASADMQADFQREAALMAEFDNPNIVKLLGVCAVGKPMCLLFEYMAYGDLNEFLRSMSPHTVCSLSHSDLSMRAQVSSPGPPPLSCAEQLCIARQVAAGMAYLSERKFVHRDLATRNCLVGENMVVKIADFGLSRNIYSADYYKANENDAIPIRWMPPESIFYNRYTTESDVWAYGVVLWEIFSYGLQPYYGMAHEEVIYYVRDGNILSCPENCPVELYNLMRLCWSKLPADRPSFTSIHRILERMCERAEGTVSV
The settings on record: at 0.1 µM.

Hepatocyte growth factor receptor (Homo sapiens), sequence (P08581 whole entry): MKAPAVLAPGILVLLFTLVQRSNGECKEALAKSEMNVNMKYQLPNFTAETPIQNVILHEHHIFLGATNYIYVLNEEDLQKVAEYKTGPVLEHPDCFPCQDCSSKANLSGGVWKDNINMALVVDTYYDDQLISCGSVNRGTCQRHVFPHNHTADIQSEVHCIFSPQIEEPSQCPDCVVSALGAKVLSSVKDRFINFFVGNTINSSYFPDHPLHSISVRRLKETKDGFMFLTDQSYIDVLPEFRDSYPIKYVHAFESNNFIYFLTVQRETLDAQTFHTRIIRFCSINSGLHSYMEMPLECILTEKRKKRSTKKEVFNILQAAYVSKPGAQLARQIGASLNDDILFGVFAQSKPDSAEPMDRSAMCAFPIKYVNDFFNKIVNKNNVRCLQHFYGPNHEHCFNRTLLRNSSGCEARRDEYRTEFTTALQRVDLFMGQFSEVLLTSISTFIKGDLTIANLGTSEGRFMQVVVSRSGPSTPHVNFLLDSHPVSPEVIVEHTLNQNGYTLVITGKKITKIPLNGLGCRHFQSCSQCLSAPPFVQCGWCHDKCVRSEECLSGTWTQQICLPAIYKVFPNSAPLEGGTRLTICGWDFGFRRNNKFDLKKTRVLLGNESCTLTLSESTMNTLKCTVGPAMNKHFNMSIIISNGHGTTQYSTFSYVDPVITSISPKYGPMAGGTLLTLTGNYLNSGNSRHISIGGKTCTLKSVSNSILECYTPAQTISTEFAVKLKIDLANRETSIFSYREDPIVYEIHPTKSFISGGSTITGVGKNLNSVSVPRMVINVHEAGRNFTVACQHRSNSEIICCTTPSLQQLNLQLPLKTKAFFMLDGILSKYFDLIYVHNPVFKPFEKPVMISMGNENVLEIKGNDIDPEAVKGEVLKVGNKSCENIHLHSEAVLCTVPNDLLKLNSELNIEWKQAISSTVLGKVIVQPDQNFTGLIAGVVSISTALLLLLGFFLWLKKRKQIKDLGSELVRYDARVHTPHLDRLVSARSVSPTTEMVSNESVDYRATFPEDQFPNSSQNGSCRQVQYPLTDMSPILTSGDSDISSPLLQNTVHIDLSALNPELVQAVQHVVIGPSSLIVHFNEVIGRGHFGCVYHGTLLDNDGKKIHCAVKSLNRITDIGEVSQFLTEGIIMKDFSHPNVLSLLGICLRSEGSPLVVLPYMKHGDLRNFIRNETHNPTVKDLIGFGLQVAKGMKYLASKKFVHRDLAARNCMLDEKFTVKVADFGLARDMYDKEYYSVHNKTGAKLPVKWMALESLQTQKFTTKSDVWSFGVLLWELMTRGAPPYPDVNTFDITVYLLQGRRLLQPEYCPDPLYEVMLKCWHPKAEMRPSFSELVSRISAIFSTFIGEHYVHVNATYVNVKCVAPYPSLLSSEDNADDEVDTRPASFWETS
Tyrosine-protein kinase Lck (Homo sapiens), sequence (P06239 2-509 limits assumed): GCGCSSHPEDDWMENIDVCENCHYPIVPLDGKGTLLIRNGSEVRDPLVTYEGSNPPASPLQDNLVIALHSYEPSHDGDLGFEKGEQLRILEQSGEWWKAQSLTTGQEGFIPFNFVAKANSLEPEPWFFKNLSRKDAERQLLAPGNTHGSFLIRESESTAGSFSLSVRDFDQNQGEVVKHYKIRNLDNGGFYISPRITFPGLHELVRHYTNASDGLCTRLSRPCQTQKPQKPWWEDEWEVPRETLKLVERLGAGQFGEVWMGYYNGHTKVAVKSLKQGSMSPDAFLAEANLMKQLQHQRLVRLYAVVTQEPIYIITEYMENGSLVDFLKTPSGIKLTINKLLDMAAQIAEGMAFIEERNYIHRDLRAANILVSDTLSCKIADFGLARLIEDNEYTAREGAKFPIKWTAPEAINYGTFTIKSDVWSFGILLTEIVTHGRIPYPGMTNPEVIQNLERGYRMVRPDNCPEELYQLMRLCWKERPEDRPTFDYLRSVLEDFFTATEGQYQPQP
Mast/stem cell growth factor receptor Kit (Homo sapiens), sequence (P10721 whole entry): as the sequence (P10721 whole entry D816V) above, with V816D counted along it

Take `CCn1c(-c2nonc2N)nc2c(C#CC(C)(C)O)nc(O[C@@H](CN)c3ccccc3)cc21`: the inhibition is 2.69% in [1]; 0.72% in [2]; 34.2% in experiment [3]; -0.51% in experiment [4]; 10.4% in experiment [5]; 3.42% in experiment [6]. The inhibition in experiment [7] came out at 3.54%; in experiment [8], 0.41%; in experiment [9] it was 4.58%; in experiment [10], 35.4%; in experiment [11] it was 76.6%; in experiment [12], 2.08%. Moreover, the inhibition was found to be 22.1% in experiment [13]; 0.81% in experiment [14]; 16.8% in [15]; 0.05% in experiment [16]; 0.57% in [17]; 3.67% in [18]. The inhibition in experiment [19] was -0.12%; in experiment [20] it was -1.29%.

As to `NS(=O)(=O)c1ccc(-c2ccc3c(NC(=O)C4CC4)n[nH]c3c2)cc1`, the inhibition in experiment [1] stood at 1.91%; in experiment [2], 3.57%; in experiment [3], 0.9%; in experiment [4], 4.28%; in experiment [5] it was 4.13%; in experiment [6] it was 2.1%. In addition, the inhibition is -1.99% in experiment [7]; 2.8% in experiment [8]; 4.43% in experiment [9]; 1.17% in experiment [10]; -0.4% in [11]; 2.87% in experiment [12]. The inhibition is 3.71% in experiment [13]; 1.42% in [14]; 3.29% in experiment [15]; 0.15% in [16]; 4.26% in [17]; -4.19% in [18]. The inhibition in experiment [19] was 0.32%; in [20] it was 3.88%.

Take `Cc1cc(-c2ccco2)cc(C)c1/C=C/c1cncc(-c2nn[nH]n2)c1`: the inhibition was 0.94% in [1]; -2.81% in [2]; -2.99% in [3]; 1.44% in [4]; 0.51% in experiment [5]; 1.15% in experiment [6]. Further, the inhibition in experiment [7] was 3.87%; in experiment [8], 1.77%; in [9], 4.38%; in experiment [10] it was 1.51%; in [11], 1.64%; in [12] it was 1.98%. The inhibition in experiment [13] stood at 5.29%; in experiment [14], 2.99%; in experiment [15], 3.6%; in [16] it was 0.26%; in experiment [17], 3.44%; in experiment [18] it was 4.92%. Besides, the inhibition in [19] is 3.8%; in [20] it was -1.44%.

As for `CCn1c(-c2nonc2N)nc2c(C#CC(C)(C)O)ncc(OC[C@@H]3CCCN3)c21`, the inhibition in [1] was -2.57%; in [2] it was -1.62%; in experiment [3], 4.32%; in experiment [4], -1.38%; in experiment [5], 1.32%; in experiment [6] it was 0.39%. Besides, the inhibition in experiment [7] is -1.89%; in [8], 1.21%; in experiment [9], 3.66%; in [10], 0.71%; in experiment [11], 2.22%; in [12] it was 2.35%. The inhibition is 1.33% in [13]; 1.2% in [14]; 1.89% in experiment [15]; -0.41% in experiment [16]; -0.43% in experiment [17]; 5.01% in experiment [18]. Further, the inhibition in [19] is 5.81%; in experiment [20] it was -2.15%.

Consider `NC(=O)c1sc(-n2cnc3cc(C(F)(F)F)ccc32)cc1OCc1ccccc1Br`, for which the inhibition is 1.77% in [1]; -1.89% in [2]; -0.03% in [3]; 0.92% in experiment [4]; 0.92% in [5]; 0.44% in experiment [6]. Also, the inhibition in experiment [7] was -1.3%; in [8], 1.84%; in experiment [9], 4.62%; in [10], 1.94%; in experiment [11] it was 4.03%; in [12], 3.08%. For the same molecule, the inhibition in experiment [13] was 4.62%; in experiment [14], 2.14%; in experiment [15], 3.91%; in experiment [16], -1.59%; in experiment [17] it was 4.52%; in experiment [18] it was -0.38%. The inhibition came out at 8.07% in experiment [19] and 1.36% in experiment [20].

Regarding `COc1cc2c(cc1Nc1nc(Nc3ccsc3C(N)=O)c3cc[nH]c3n1)N(C(=O)CN(C)C)CCC2`, the inhibition was 0.61% in [2]; 2.53% in experiment [3]; -0.99% in experiment [4]; 3.92% in experiment [5]; 1.1% in experiment [6]; 8.54% in [7]. The inhibition in [8] came to 2.58%; in experiment [9], 6.92%; in [10], 93.8%; in experiment [11] it was 94.9%; in [12], 3.9%; in experiment [13], 5.94%. Also, the inhibition in experiment [14] was 2.54%; in experiment [15] it was 2.25%; in [16], 1.81%; in experiment [17], 6.9%; in [18], 6.76%; in experiment [19], 7.29%. In experiment [20], the inhibition stood at 3.98%.

On to `COc1cc(C=NNc2ncnc3c2cnn3Cc2ccccc2)ccc1O`, for which the inhibition in [1] was -1.55%; in experiment [2] it was -5.85%; in experiment [3], 0.6%; in experiment [4], -3.69%; in experiment [5], -2.85%; in [6], 1.99%. The inhibition is 3.94% in experiment [7]; 13.2% in experiment [8]; 14.2% in experiment [9]; -2.98% in [10]; -1.02% in [11]; 7.35% in [12]. Moreover, the inhibition is 41.8% in experiment [13]; 3.91% in [14]; 35.4% in experiment [15]; 0.56% in experiment [16]; 6.34% in experiment [17]; -3.62% in [18]. The inhibition is 7.19% in experiment [19] and -1.07% in experiment [20].
